Inconclusive results are not listed. Entries that show only a call come without a potency. Calls of active or inactive are those of the source. Unless noted, calls come from the whole dose curve; as a rule, active = well fitted curve in the direction sought with a large enough effect in the repeat runs; inconclusive = weak or mixed curves; inactive = no such curve, though single readings can be large; an effect the other way counts as inactive or inconclusive.
Columns and labels:
[1] = qHTS assay to identify aromatase inhibitors - cell viability counter screen (AID 743084);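 note: cells stimulated with testosterone during compound exposure; nearly all actives have a fitted effect of over 55% in size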; note: potency is the fitted concentration of half-maximal effect
[2] = target: Aryl hydrocarbon receptor (Homo sapiens) (UniProt P35869); test: qHTS assay to identify small molecule that activate the aryl hydrocarbon receptor (AhR) signaling pathway (AID 743085);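 note: HG2L7.5c1 human HepG2 liver cells with stably integrated DRE-driven firefly reporter; series mostly up to about 70 µM; nearly all actives have a fitted effect of over 15% in size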
Chain of Aryl hydrocarbon receptor (Homo sapiens) (P35869 whole entry, looked up): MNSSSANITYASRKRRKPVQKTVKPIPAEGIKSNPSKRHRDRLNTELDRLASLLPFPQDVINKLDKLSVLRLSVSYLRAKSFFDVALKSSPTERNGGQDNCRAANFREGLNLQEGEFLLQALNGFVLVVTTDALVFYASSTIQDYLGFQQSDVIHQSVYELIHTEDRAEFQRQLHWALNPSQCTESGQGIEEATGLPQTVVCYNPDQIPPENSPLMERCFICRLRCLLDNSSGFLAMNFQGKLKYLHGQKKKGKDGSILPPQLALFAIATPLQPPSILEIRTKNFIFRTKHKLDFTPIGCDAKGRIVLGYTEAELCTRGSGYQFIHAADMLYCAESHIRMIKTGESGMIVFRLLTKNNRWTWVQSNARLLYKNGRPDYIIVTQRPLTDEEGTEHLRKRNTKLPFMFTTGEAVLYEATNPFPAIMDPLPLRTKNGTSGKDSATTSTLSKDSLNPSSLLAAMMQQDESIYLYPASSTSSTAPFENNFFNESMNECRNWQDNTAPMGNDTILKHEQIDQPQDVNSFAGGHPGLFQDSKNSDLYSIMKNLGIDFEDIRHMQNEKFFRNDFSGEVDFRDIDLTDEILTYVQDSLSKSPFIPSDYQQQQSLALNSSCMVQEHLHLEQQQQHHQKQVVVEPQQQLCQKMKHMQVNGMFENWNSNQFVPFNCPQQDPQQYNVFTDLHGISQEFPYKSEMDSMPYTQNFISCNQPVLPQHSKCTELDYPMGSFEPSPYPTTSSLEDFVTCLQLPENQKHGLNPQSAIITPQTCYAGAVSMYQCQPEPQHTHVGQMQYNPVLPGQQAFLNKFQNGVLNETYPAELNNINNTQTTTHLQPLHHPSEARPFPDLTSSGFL
How it was run: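 HepG2 cells (HG2L7.5c1) stably carrying a firefly luciferase reporter driven by 20 dioxin responsive elements were exposed to compound for 24 h at 37C after a 5 h settling period; luminescence rise (ONE-Glo) indicated activation.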

[3] = qHTS assay to identify small molecule that activate the aryl hydrocarbon receptor (AhR) signaling pathway - cell viability counter screen (AID 743086);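 note: HepG2 liver cells carrying the AhR DRE luciferase reporter; series mostly up to about 70 µM; nearly all actives have a fitted effect of over 45% in size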
How it was run: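 Cytotoxicity counter screen: CellTiter-Fluor signal (30 min, 37 C) in 4000 HepG2 cells/well carrying the DRE-luciferase reporter, following 24 h compound exposure at 37 C.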

[4] = target: Peroxisome proliferator-activated receptor gamma (Homo sapiens) (UniProt P37231); test: qHTS assay to identify small molecule agonists of the peroxisome proliferator-activated receptor gamma (PPARg) signaling pathway (AID 743094; active = well fitted activation curve with a large enough effect in the signal ratio in the repeat runs, not every such curve was filed as active; the % refers to the signal ratio)
Chain of Peroxisome proliferator-activated receptor gamma (Homo sapiens) (P37231 whole entry, looked up): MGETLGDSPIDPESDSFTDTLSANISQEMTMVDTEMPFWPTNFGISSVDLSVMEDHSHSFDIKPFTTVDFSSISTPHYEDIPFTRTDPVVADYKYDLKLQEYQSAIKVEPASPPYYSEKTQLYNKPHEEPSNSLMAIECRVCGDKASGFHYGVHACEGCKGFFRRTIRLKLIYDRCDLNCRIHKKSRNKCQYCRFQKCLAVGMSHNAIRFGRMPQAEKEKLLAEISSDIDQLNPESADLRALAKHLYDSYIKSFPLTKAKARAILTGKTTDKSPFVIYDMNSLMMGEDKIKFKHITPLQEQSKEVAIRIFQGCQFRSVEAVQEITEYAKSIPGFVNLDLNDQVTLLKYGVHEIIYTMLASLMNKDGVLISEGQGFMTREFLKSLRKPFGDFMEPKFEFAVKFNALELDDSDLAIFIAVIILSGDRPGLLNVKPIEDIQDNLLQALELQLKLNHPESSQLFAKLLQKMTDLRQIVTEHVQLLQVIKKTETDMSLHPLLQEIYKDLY
How it was run: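 Beta-lactamase FRET fluorescence was the read-out after a 1 h room-temperature substrate step, following 17 h compound treatment at 37C of HEK293H cells expressing a UAS-driven bla reporter responsive to PPARg.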

[5] = qHTS assay to identify small molecule antagonists of the peroxisome proliferator-activated receptor gamma (PPARg) signaling pathway - cell viability counter screen (AID 743194); note: nearly all actives have a fitted effect of over 55% in size
How it was run: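 Viability was measured as CellTiter-Glo luminescence in GeneBLAzer PPARg UAS-bla HEK293H cells. These cells had been exposed 17 h at 37 C to compounds together with rosiglitazone at 50 nM final, with the beta-lactamase readout taken in the same wells.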

[6] = qHTS assay for small molecule agonists of the antioxidant response element (ARE) signaling pathway (AID 743202; active = well fitted activation curve with a large enough effect in the signal ratio in the repeat runs, not every such curve was filed as active; the % refers to the signal ratio; note: potency is the fitted concentration of half-maximal effect)
How it was run: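 Quantitative high-throughput format in HepG2 cells bearing an integrated ARE-beta-lactamase reporter. Compound exposure lasted 16 h at 37 C, and fluorescence was read 2 h after adding LiveBLAzer B/G substrate at room temperature.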

[7] = qHTS assay for small molecule agonists of the antioxidant response element (ARE) signaling pathway - cell viability counter screen (AID 743203; calls by dose curve; note: nearly all actives have a fitted effect of over 55% in size)
How it was run: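 HepG2 cells carrying ARE-driven beta-lactamase; 2,000 cells/well; 5 hrs plating; compound pinned from DMSO; 16 hrs 37C/5% CO2; CellTiter-Glo added; 30 min RT; luminescence.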

[8] = qHTS assay for small molecule activators of the heat shock response signaling pathway - cell viability counter screen (AID 743209); note: nearly all actives have a fitted effect of over 50% in size
How it was run: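 Luminescence from CellTiter-Glo, added after the beta-lactamase FRET read, gave the viability signal. Cells were HSE-bla HeLa treated with DMSO-dissolved compounds for 5 h at 37 C following overnight plating.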

[9] = qHTS assay for small molecule activators of the heat shock response signaling pathway (AID 743210; active = well fitted activation curve with a large enough effect in the signal ratio in the repeat runs, with a control signal flat, not every such curve was filed as active; the % refers to the signal ratio;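 note: HeLa cells with beta-lactamase reporter driven by heat shock elements; series mostly up to about 63 µM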)
How it was run: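 HeLa HSE-bla cells, overnight plating; cpd in DMSO 5 h, 37 C; LiveBLAzer B/G FRET substrate 2.5 h RT; fluorescence intensity read.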

[10] = qHTS assay to identify small molecule agonists of the peroxisome proliferator-activated receptor delta (PPARd) signaling pathway - cell viability counter screen (AID 743211); note: nearly all actives have a fitted effect of over 55% in size; note: potency is the fitted concentration of half-maximal effect
How it was run: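 PPARd-bla HEK293H cells (UAS-beta-lactamase reporter) were treated with compounds for 17 h at 37 C. Viability was then read in the same wells by CellTiter-Glo luminescence after 30 min at room temperature.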

[11] = qHTS assay to identify small molecule antagonists of the peroxisome proliferator-activated receptor delta (PPARd) signaling pathway - cell viability counter screen (AID 743213); note: nearly all actives have a fitted effect of over 50% in size
How it was run: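 PPARd-bla HEK293H cells (3000/well) got compound plus 300 nM L165041 agonist for 17 h at 37 C. Viability in the same wells came from CellTiter-Glo luminescence after 30 min at room temperature.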

[12] = qHTS assay to identify small molecule antagonists of the farnesoid-X-receptor (FXR) signaling pathway - cell viability counter screen (AID 743221; active = well fitted cell-killing curve with a large enough effect in the repeat runs, not every such curve was filed as active; note: nearly all actives have a fitted effect of over 50% in size)
How it was run: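 FXR-UAS-bla HEK 293T cells were treated with test compounds plus chenodeoxycholic acid (50 uM final) for 16 h at 37 C. Cell viability in the same wells was then read as CellTiter-Glo luminescence after 30 min at room temperature.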

[13] = target: Vitamin D3 receptor (Homo sapiens) (UniProt P11473); test: qHTS assay to identify small molecule agonists of the vitamin D receptor (VDR) signaling pathway (AID 743222; calls by dose curve)
Chain of Vitamin D3 receptor (Homo sapiens) (P11473 whole entry, looked up): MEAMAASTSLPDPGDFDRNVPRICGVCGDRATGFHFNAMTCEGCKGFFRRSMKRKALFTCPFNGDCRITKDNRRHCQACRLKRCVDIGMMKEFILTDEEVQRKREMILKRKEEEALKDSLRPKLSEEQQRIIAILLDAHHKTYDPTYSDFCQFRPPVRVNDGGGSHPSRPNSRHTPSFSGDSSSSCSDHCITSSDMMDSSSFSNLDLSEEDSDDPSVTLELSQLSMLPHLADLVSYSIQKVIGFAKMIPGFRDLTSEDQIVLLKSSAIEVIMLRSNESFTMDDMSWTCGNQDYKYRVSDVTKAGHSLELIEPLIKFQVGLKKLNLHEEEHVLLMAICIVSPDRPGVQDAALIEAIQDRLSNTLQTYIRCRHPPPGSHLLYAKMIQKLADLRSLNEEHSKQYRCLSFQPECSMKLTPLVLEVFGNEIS
How it was run: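 VDR-bla cells, 2,000/well; 4 h preincubation 37C; cpd (DMSO) 16 h; LiveBLAzer B/G substrate 2 h RT; fluorescence intensity read.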

[14] = target: Vitamin D3 receptor (Homo sapiens) (UniProt P11473); test: qHTS assay to identify small molecule antagonists of the vitamin D receptor (VDR) signaling pathway (AID 743223; active = well fitted inhibition curve with a large enough effect in the signal ratio in the repeat runs, not every such curve was filed as active; the % refers to the signal ratio)
How it was run: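 VDR-bla cells were plated, incubated 4 h at 37C, then given compound and 1alpha,25-dihydroxyvitamin D3 (3 nM final). After 16 h at 37C, LiveBLAzer B/G FRET substrate was added for 2 h at room temperature and fluorescence read.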

[15] = target: Peroxisome proliferator-activated receptor delta (Homo sapiens) (UniProt Q03181); test: qHTS assay to identify small molecule agonists of the peroxisome proliferator-activated receptor delta (PPARd) signaling pathway (AID 743212; calls by dose curve)
Chain of Peroxisome proliferator-activated receptor delta (Homo sapiens) (Q03181 whole entry, looked up): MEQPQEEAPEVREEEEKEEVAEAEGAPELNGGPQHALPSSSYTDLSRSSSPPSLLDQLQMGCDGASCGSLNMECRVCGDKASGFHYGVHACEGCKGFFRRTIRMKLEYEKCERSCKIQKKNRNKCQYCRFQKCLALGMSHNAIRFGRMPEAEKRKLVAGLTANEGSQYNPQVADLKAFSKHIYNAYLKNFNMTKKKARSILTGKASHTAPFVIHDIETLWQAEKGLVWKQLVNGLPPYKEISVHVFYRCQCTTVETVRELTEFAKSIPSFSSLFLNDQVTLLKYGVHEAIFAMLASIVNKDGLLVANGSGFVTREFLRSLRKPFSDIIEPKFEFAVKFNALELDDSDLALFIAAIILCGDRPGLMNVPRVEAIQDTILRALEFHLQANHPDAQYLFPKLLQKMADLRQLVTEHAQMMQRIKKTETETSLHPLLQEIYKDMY
How it was run: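 HEK293H PPARd-bla cells; 5 h preincubation 37 C/5% CO2; compound (DMSO) 37 C; LiveBLAzer B/G FRET substrate 2 h RT; fluorescence intensity.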

[16] = target: Peroxisome proliferator-activated receptor delta (Homo sapiens) (UniProt Q03181); test: qHTS assay to identify small molecule antagonists of the peroxisome proliferator-activated receptor delta (PPARd) signaling pathway (AID 743215; active = well fitted inhibition curve with a large enough effect in the signal ratio in the repeat runs, not every such curve was filed as active; the % refers to the signal ratio;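 note: cells stimulated with agonist L165041 at 300 nM final during compound exposure; series mostly up to about 62 µM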)
How it was run: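 Read-out is beta-lactamase FRET fluorescence, measured 2 h after substrate addition at room temperature. Beforehand, UAS-bla HEK293H cells carrying the PPARd reporter were exposed to compounds with L165041 at 300 nM final for 17 h at 37 C.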

[17] = qHTS assay to identify small molecule agonists of the farnesoid-X-receptor (FXR) signaling pathway - cell viability counter screen (AID 743218); note: nearly all actives have a fitted effect of over 45% in size
How it was run: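 HEK 293T FXR-bla cells; 5 h pre-incubation, 16 h compound exposure at 37 C; LiveBLAzer substrate 2 h RT, then CellTiter-Glo 30 min RT, luminescence.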

[18] = target: Bile acid receptor (Homo sapiens) (UniProt Q96RI1); test: qHTS assay to identify small molecule agonists of the farnesoid-X-receptor (FXR) signaling pathway (AID 743220; active = well fitted activation curve with a large enough effect in the signal ratio in the repeat runs, not every such curve was filed as active; the % refers to the signal ratio)
Chain of Bile acid receptor (Homo sapiens) (Q96RI1 whole entry, looked up): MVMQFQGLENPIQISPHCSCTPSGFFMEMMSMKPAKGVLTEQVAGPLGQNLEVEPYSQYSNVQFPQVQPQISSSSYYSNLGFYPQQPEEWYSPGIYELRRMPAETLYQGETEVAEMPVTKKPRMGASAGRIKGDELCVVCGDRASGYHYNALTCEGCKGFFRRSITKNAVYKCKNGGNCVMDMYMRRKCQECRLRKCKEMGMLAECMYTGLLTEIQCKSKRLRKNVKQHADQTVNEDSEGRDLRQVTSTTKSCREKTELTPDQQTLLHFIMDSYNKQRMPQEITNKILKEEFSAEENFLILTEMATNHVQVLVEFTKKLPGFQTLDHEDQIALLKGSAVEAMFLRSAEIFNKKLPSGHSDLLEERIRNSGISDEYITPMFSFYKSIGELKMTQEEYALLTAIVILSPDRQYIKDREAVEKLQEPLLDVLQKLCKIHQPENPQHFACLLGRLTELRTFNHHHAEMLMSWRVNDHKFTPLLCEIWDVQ
How it was run: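 Beta-lactamase reporter under UAS control in GeneBLAzer FXR HEK 293T cells (5000/well) measured with LiveBLAzer FRET substrate after 2 h at room temperature. Compound exposure lasted 16 h at 37C.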

[19] = target: Peroxisome proliferator-activated receptor gamma (Homo sapiens) (UniProt P37231); test: qHTS assay to identify small molecule antagonists of the peroxisome proliferator-activated receptor gamma (PPARg) signaling pathway (AID 743191; calls by dose curve; note: nearly all actives have a fitted effect of over 30% in size; note: potency is the fitted concentration of half-maximal effect)
How it was run: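 Beta-lactamase reporter under UAS control in HEK293H PPARg-bla cells; compound treatment 17 h at 37C. Read-out: fluorescence intensity after 1 h room-temperature incubation with LiveBLAzer B/G FRET substrate.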

[20] = target: Bile acid receptor (Homo sapiens) (UniProt Q96RI1); test: qHTS assay to identify small molecule antagonists of the farnesoid-X-receptor (FXR) signaling pathway (AID 743217; active = well fitted inhibition curve with a large enough effect in the signal ratio in the repeat runs, not every such curve was filed as active; the % refers to the signal ratio)
How it was run: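 HEK 293T FXR-UAS-bla, 5000 cells/well; compound + CDCA 50 uM final; 16 h, 37 °C; B/G FRET substrate 2 h RT; fluorescence.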

SMILES | Potency [1] | Potency [2] | Potency [3] | Potency [4] | Potency [5] | Potency [6] | Potency [7] | Potency [8] | Potency [9] | Potency [10] | Potency [11] | Potency [12] | Potency [13] | outcome [14] | Potency [15] | Potency [16] | Potency [17] | Potency [18] | Potency [19] | Potency [20]
COC(=O)c1ccc(I)cc1S(=O)(=O)NC(=O)Nc1nc(C)nc(OC)n1 | inactive | inactive | inactive | inactive | inactive | inactive | inactive | inactive | inactive | inactive | inactive | inactive | inactive | inactive |  |  |  |  |  | 
CN1CCN(C(c2ccccc2)c2ccccc2)CC1 | inactive | inactive | inactive | inactive | inactive | inactive |  | inactive | inactive | inactive | inactive | inactive | inactive | inactive | inactive | inactive | inactive |  |  | 
Clc1ccc(Cn2c(CN3CCCC3)nc3ccccc32)cc1 | inactive | inactive | inactive | inactive | inactive |  | inactive | inactive |  | 29.8 µM (active) |  |  |  | inactive |  |  |  |  |  | 
CCCCC(CC)CN1C(=O)C2C3C=CC(C3)C2C1=O (stereo not drawn) | 54.5 µM (active) | inactive | inactive | inactive | inactive | inactive | inactive | inactive | inactive |  |  |  | inactive |  | inactive | inactive |  |  |  | 
O=P(O)(OCc1ccccc1)OCc1ccccc1 | inactive | inactive | inactive | inactive | inactive |  | inactive | inactive | inactive |  | inactive | inactive | inactive | inactive |  |  | inactive | inactive |  | 
O=C(O)c1ccco1 | inactive | inactive | inactive | inactive |  | inactive |  | inactive | inactive | inactive | inactive |  | inactive | inactive |  |  | inactive |  |  | 
CCOc1ccc(O)cc1 | inactive | inactive | inactive |  | inactive | 61.1 µM (active) | inactive | inactive | inactive | inactive | inactive |  | inactive | inactive | inactive |  | inactive |  | inactive | 
CC(=O)OC[C@H]1O[C@@H](n2ncc(=O)[nH]c2=O)[C@H](OC(C)=O)[C@@H]1OC(C)=O | inactive | inactive | inactive |  | inactive | inactive | inactive | inactive | inactive |  | inactive |  |  |  | inactive |  | inactive | inactive | 0.841 µM (active) | 
N=c1ccn2c(n1)O[C@H]1[C@H](O)[C@@H](CO)O[C@H]12 | inactive | inactive | inactive | inactive | inactive |  | inactive | inactive | inactive | inactive | inactive | inactive |  | inactive |  |  | inactive |  |  | 
C[C@@H](c1ncncc1F)C(O)(Cn1cncn1)c1ccc(F)cc1F (stereo partly drawn) | inactive | inactive | inactive | inactive | inactive | inactive | inactive | inactive | inactive |  | inactive | inactive |  |  | inactive |  | inactive |  |  | inactive
CCOC(=O)C(F)(F)F | inactive | inactive | inactive | inactive | inactive |  | inactive | inactive | inactive | inactive | inactive | inactive | inactive | inactive | inactive | inactive | inactive | inactive |  | inactive
C[C@@H]1C[C@H]2O[C@@]3(O[C@@H]2C(C)(C)O)[C@H](O)[C@@]2(C)[C@@H]4CC[C@H]5C(C)(C)[C@@H](O[C@@H]6OC[C@@H](O)[C@H](O)[C@H]6O)CC[C@@]56C[C@@]46CC[C@]2(C)[C@@H]13 | inactive | inactive | inactive | inactive | inactive |  | inactive | inactive | inactive |  | inactive | inactive | inactive | inactive |  |  |  |  |  | 
NCc1ccccc1Sc1ccccc1CO | inactive | inactive | inactive | inactive | inactive |  |  | inactive | inactive | inactive | inactive |  |  | inactive |  |  | inactive |  |  | 

Source: PubChem BioAssay (Tox21)
